These results are taken from PubChem BioAssay (NCI).

Among the test systems are HCT-15 colon; HT29 colon; SNB-75 CNS; SNB-19 CNS; U251 CNS; SK-MEL-5 melanoma; UACC-62 melanoma; LOX IMVI melanoma; SK-MEL-28 melanoma; SK-MEL-2 melanoma; SN12C renal; UO-31 renal; TK-10 renal; ACHN renal; A498 renal; CCRF-CEM leukemia; MOLT-4 leukemia; PC-3 prostate; EKVX NSCLC; CAKI-1 renal.
Common to all, as to assay: NCI-60 one-dose screen, 48 h (100 = growth as untreated, 0 = no growth, -100 = all killed)
What all share (conditions): 10 µM unless noted

Structures are written as SMILES. About 83,000 compounds went through this panel and 20% of them were active in at least one assay; those are over-represented in the sample as a whole.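 The test compound was applied at a single concentration to cells in 96-well plates for 48 hours, and percent growth was recorded.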 Values without a mark were called inactive. Calls of active or inactive are those of the source. Rule for the calls: active = growth percent below 10; inactive = the rest.

Regarding `COc1ccc(C(=O)c2cc(OC)c(OC)c(OC)c2)cc1/C=C/C(=O)c1ccc2c(c1)OCO2`, the growth is -22.6% (active) in the experiment with HCT-15 colon; -27.2% (active) in the experiment with HT29 colon; 28.2% in the experiment on SNB-75 CNS; 11.8% in the experiment with SNB-19 CNS; -19.1% (active) in the experiment on U251 CNS; 8.97% (active) with SK-MEL-5 melanoma. Moreover, the growth was -63.5% (active) with UACC-62 melanoma; -36.5% (active) in the experiment with LOX IMVI melanoma; -57% (active) in the experiment on SK-MEL-28 melanoma; 22.2% with SK-MEL-2 melanoma; 23.8% in the experiment on SN12C renal; -9.84% (active) in the experiment on UO-31 renal. Moreover, the growth in the experiment on TK-10 renal is 44.6%; with ACHN renal, -76.4% (active); in the experiment with A498 renal it was 71.9%; in the experiment on CCRF-CEM leukemia it was -9.53% (active); in the experiment on MOLT-4 leukemia, 2.27% (active).

Consider `CCCCC[C@@H]1Cc2cc(O)c(C(=O)O)c3c2[C@H](C[C@@]2(CCCO2)O3)O1`, for which the growth in the experiment on HCT-15 colon is 112%; in the experiment on HT29 colon, 113%; with SNB-75 CNS, 98.1%; with SNB-19 CNS, 107%; in the experiment on U251 CNS, 105%; with PC-3 prostate, 101%. Also, the growth in the experiment on UACC-62 melanoma is 110%; in the experiment on LOX IMVI melanoma, 93.6%; in the experiment on SK-MEL-2 melanoma, 67.4%; in the experiment with EKVX NSCLC, 108%; with SN12C renal, 104%; in the experiment on UO-31 renal it was 44.7%. The growth was 129% with TK-10 renal; 108% with ACHN renal; 102% with CAKI-1 renal; 133% in the experiment on A498 renal; 94.5% in the experiment with CCRF-CEM leukemia; 62.6% with MOLT-4 leukemia.

As for `COc1ccc(S(=O)(=O)Nc2cc(/C=C\c3cc(OC)c(OC)c(OC)c3)cc(OC)c2OC)cc1OC`, the growth in the experiment with HCT-15 colon was 24.1%; with HT29 colon, 13.6%; with SNB-75 CNS, -4.59% (active); in the experiment on SNB-19 CNS it was 40%; in the experiment on U251 CNS, 23.1%; in the experiment with SK-MEL-5 melanoma, 23.7%. The growth is 37.3% in the experiment on UACC-62 melanoma; 48.2% in the experiment with LOX IMVI melanoma; 52.5% in the experiment on SK-MEL-28 melanoma; 36.6% in the experiment with SK-MEL-2 melanoma; 45% in the experiment on SN12C renal; 40.7% in the experiment on UO-31 renal. Also, the growth in the experiment with TK-10 renal is 73.4%; in the experiment on ACHN renal, 45.1%; in the experiment with CAKI-1 renal, 24.4%; in the experiment with CCRF-CEM leukemia, 9.18% (active); with MOLT-4 leukemia, 17.1%.

Regarding `COc1ccccc1OCC(=O)Nc1sc2c(c1C(N)=O)CCC2`, the growth in the experiment with HCT-15 colon was 83.1%; in the experiment on HT29 colon, 74.1%; in the experiment with SNB-75 CNS it was 86.8%; in the experiment on SNB-19 CNS, 70.4%; with U251 CNS, 60.9%; with SK-MEL-5 melanoma it was 70%. Further, the growth in the experiment with UACC-62 melanoma was 49.7%; in the experiment with LOX IMVI melanoma, 50.5%; with SK-MEL-28 melanoma, 101%; in the experiment on SK-MEL-2 melanoma, 37.5%; with EKVX NSCLC, 99.9%; in the experiment on SN12C renal, 64.2%. Moreover, the growth with UO-31 renal is 26.5%; in the experiment on TK-10 renal it was 104%; in the experiment on ACHN renal, 32.2%; with CAKI-1 renal it was 63.7%; in the experiment on A498 renal, 67.1%; in the experiment with CCRF-CEM leukemia, 24.3%. Also, the growth in the experiment with MOLT-4 leukemia is 26%.

In the case of `Cc1ccccc1C(=O)c1ccccc1C(=O)O`, the growth is 107% in the experiment on HCT-15 colon; 111% in the experiment on HT29 colon; 84.8% in the experiment with SNB-75 CNS; 111% in the experiment with SNB-19 CNS; 104% in the experiment with U251 CNS; 104% in the experiment with SK-MEL-5 melanoma. The growth in the experiment on UACC-62 melanoma was 104%; with LOX IMVI melanoma, 95.9%; with SK-MEL-2 melanoma, 124%; in the experiment with EKVX NSCLC, 105%; in the experiment with SN12C renal, 105%; in the experiment on UO-31 renal, 89.7%. In addition, the growth is 96.5% in the experiment with TK-10 renal; 111% in the experiment on ACHN renal; 88.8% in the experiment with CAKI-1 renal; 126% in the experiment on A498 renal; 103% with CCRF-CEM leukemia; 99.5% in the experiment on MOLT-4 leukemia.

As to `COc1cc(Cn2c(SCC(=O)Nc3cc(OC)c(OC)c(OC)c3)nc3ccccc3c2=O)cc(OC)c1OC`, the growth with HCT-15 colon was 89.9%; in the experiment with HT29 colon, 99.5%; in the experiment with SNB-75 CNS it was -13.7% (active); in the experiment on SNB-19 CNS it was 74.8%; with U251 CNS, 52.6%; in the experiment on UACC-62 melanoma it was 84.4%. Also, the growth in the experiment with LOX IMVI melanoma was 92.1%; in the experiment with SK-MEL-28 melanoma, 100%; in the experiment on SK-MEL-2 melanoma, 75.1%; in the experiment on SN12C renal it was 82%; in the experiment on UO-31 renal, 80.4%; in the experiment on TK-10 renal, 67.9%. For the same compound, the growth with ACHN renal is 33.4%; in the experiment on CAKI-1 renal, 95.5%; in the experiment with A498 renal it was 62.4%; in the experiment on MOLT-4 leukemia it was 89.4%.

Consider `C=C1C(=O)O[C@H]2[C@H]1CC/C(COC(=O)NCc1cc(OC)cc(OC)c1)=C\CC[C@@]1(C)O[C@@H]21`, for which the growth in the experiment with HCT-15 colon is 1.86% (active); in the experiment on HT29 colon, -40.2% (active); with SNB-75 CNS, 59.3%; in the experiment on SNB-19 CNS it was 42.3%; in the experiment on U251 CNS it was 40.7%; in the experiment on PC-3 prostate, 30.2%. Also, the growth in the experiment on UACC-62 melanoma is -44.9% (active); with LOX IMVI melanoma, -31% (active); in the experiment with SK-MEL-2 melanoma, 23.2%; in the experiment on EKVX NSCLC it was 40.5%; with SN12C renal, 7.86% (active); in the experiment on UO-31 renal, -58.4% (active). The growth in the experiment with TK-10 renal was -1.01% (active); in the experiment with ACHN renal it was 5.79% (active); in the experiment on CAKI-1 renal it was -15.1% (active); with A498 renal it was 68%; with CCRF-CEM leukemia it was 2.4% (active); in the experiment with MOLT-4 leukemia it was -3.45% (active).

On to `COC1=CC(c2ccc[nH]2)=N/C1=C\c1[nH]c(C)c(C(=O)CCCCC(=O)Oc2ccc3c(c2)CCC2C3CC[C@]3(C)[C@@H](O)CC[C@@H]23)c1C` (some centres undefined), for which the growth with HCT-15 colon was 37.1%; in the experiment on HT29 colon it was 38.7%; with SNB-75 CNS it was 62.7%; with SNB-19 CNS, 75.6%; with U251 CNS it was 52.6%; with SK-MEL-5 melanoma, 47.8%. In addition, the growth in the experiment on UACC-62 melanoma is 57.9%; in the experiment with LOX IMVI melanoma, 1.7% (active); in the experiment on SK-MEL-28 melanoma, 81.3%; in the experiment with SK-MEL-2 melanoma, 70.5%; with SN12C renal, 58.8%; in the experiment on UO-31 renal, 42.7%. Moreover, the growth in the experiment on TK-10 renal is 96.7%; in the experiment on ACHN renal, 62.9%; in the experiment on CAKI-1 renal it was 25.7%; in the experiment with A498 renal, 38.5%; in the experiment on CCRF-CEM leukemia it was 17.2%; in the experiment on MOLT-4 leukemia, 22.8%.

With `Cc1ccc2nc(SCn3nnc4ccccc4c3=O)[nH]c2c1`, the growth is 125% with HCT-15 colon; 102% with HT29 colon; 88% in the experiment on SNB-75 CNS; 108% in the experiment on SNB-19 CNS; 103% in the experiment on U251 CNS; 101% in the experiment on SK-MEL-5 melanoma. Also, the growth in the experiment with UACC-62 melanoma was 98.4%; in the experiment with LOX IMVI melanoma it was 100%; in the experiment with SK-MEL-28 melanoma, 121%; in the experiment with SK-MEL-2 melanoma, 69.5%; with EKVX NSCLC it was 97.1%; with SN12C renal, 108%. For the same compound, the growth in the experiment on UO-31 renal was 73.8%; in the experiment on TK-10 renal, 196%; with ACHN renal, 105%; in the experiment on CAKI-1 renal, 93.5%; with A498 renal, 108%; with CCRF-CEM leukemia, 102%.
